# Compounds with a hit are over-represented: about 4.8% of the library has one in this group of screens.
# ATXN2 expr inh: ATXN2 expression inhibition. HEK-293 ATXN2-luciferase reporter, luminescence, 24 h. Potency, µM (titrated, usually from 57 µM), without a hit: at the top dose activity change, negative = inhibition, most hits filed as inhibitors. 0.72% of 360,000 active. AID 1745845; note: potency is the fitted concentration of half-maximal effect; % is set by controls: 0 for no effect and ±100 for the full control effect; nearly all actives have a fitted effect of over 55% in size
#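 ATXN2-luciferase reporter cells (luciferase flanked by upstream and downstream ATXN2 gene portions) were treated 24 h at 37 °C with compounds at up to 57 uM. SteadyGlo luminescence gave expression; GF-AFC fluorescence gave viability.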
# S2 tox: cell viability loss in ATXN counter-screen; S2 cells (HEK-293 line with an ATXN2-luciferase reporter) viability, CellTiter-Fluor protease fluorescence, 24 h; 0.49% of 400,000 active; Potency, µM (series often up to 56.7 µM), hits mostly cytotoxic; note: potency is the fitted concentration of half-maximal effect; nearly all actives have a fitted effect of over 40% in size
# HepG2 viability: kills HepG2 cells in TGF-b inhibitor counter-screen. HepG2 CAGA-GFP viability, ATP luminescence, 18 h. Potency, µM (highest dose often 46.1 µM), inactives show at the highest dose activity change, negative = cytotoxicity, actives largely listed as cytotoxic. 0.76% of 410,000 active. AID 588856; note: potency is the fitted concentration of half-maximal effect
#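 CellTiter-Glo luminescence gave cytotoxicity after 18 hours at 37 degrees C. The cells were HepG2 CAGA-GFP in 1% FBS DMEM, stimulated with 500 pg/mL TGF-beta after compound addition. %Activity was normalised to no-cell wells (complete cell-killing) and DMSO (no toxicity), and curves were fitted and classified.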
# D3 antag: blocks the human D3 dopamine receptor. 2.5% of 360,000 active. P35462. AID 652054. max response, negative = inhibition, %. D3R cells, DiscoveRx beta-arrestin luminescence, antagonist mode; active compounds read low; in the data active = max response below about -50%; inconclusive = no clear call, values can overlap the other calls; note: % is set by controls: 0 for no effect and ±100 for the full control effect
# Target sequence (P35462 whole entry, looked up): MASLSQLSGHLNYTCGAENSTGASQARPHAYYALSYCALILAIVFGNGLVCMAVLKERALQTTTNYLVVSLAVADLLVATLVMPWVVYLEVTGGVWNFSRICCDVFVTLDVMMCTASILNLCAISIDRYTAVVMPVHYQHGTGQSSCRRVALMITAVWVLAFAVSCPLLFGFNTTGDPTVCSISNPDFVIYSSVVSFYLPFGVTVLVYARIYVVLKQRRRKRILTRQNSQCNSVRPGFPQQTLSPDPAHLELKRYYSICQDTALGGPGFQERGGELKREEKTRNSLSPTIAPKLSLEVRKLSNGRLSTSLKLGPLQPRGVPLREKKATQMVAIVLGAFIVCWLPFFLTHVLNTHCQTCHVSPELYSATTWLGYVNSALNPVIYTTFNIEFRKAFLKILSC
#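 Cells plated overnight at 1500 cells/well, then exposed to library compounds with dopamine controls for 90 minutes at 37 degrees C. DiscoveRx reagent added for 30–60 minutes at room temperature; luminescence read, quantitative HTS format.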
# TGFb inhibitor: blocks TGF-b signaling; HepG2 CAGA-GFP TGF-b/SMAD3 reporter, GFP fluorescence, 18 h; TGF-beta stimulated, 500 pg/mL final; Potency, µM (highest dose often 46.1 µM), inactives show top-dose activity, negative = inhibition, most hits filed as inhibitors; 1.2% of 410,000 active; note: potency is the fitted concentration of half-maximal effect; % is set by controls: 0 for no effect and ±100 for the full control effect; nearly all actives have a fitted effect of over 65% in size
#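 HEPG2 CAGA-GFP cells (1000/well, DMEM with 1% FBS) were pre-incubated 2 h at 37 degrees C, given compound by pin tool, then stimulated with TGF-beta at 500 pg/mL final for 18 h before per-cell GFP fluorescence imaging.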
# D3 ag: D3 dopamine receptor (human) agonism; P35462; D3R DiscoveRx beta-arrestin cells, luminescence, 90 min; max activation, %; 0.58% of 410,000 active; AID 652048; in the data active = max activation above about 30%; note: 0% is about no effect
#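 Agonist mode: compounds and dopamine controls were applied to plated cells for 90 min at 37 degrees C after an overnight attachment at 1500 cells/well. Luminescent read-out followed 30 - 60 minutes at room temperature with DiscoveRx detection reagent.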
# Starred values were filed as active, the others as inactive; i = inactive; ? = inconclusive; nt = not tested or not shown; [ ] = another dose, or the depositor's remark. Unless noted, calls come from the whole dose curve; as a rule, active = well fitted curve in the direction sought with a large enough effect; inconclusive = small, poorly fitted or top-dose-only effect, or another doubt; inactive = no such curve, though single readings can be large; an effect the other way counts as inactive or inconclusive.
SMILES,ATXN2 expr inh,S2 tox,HepG2 viability,D3 antag,TGFb inhibitor,D3 ag
CNc1ncnc2c1ncn2[C@@H]1O[C@H](CO)[C@@H](O)[C@H]1O,63%,i,6%,-8,?,0
COc1cc(NS(=O)(=O)c2ccc(-c3cc(C)no3)cc2)cc(OC)c1,nt,nt,-31%,nt,?,4
CSc1ncnc2c1ncn2CCCN1CCN(Cc2cccc3ccccc23)CC1,-34%,?,-34%,-60*,-16%,-14
Nc1ccc(-c2nc3ccc(C(=O)O)cc3s2)cc1,1.4µM*,i,-3%,11,13%,1
Cn1c(=O)cc(OCC(=O)NCCCN2CCN(c3ccccc3F)CC2)c2ccccc21,11%,i,-16%,?,2%,21
Cc1c(NC(=O)Cc2ccc(Cl)cc2)cccc1-c1nc2cccnc2s1,-7%,i,12%,nt,24%,-17
COc1ccc2nc(NC(=O)c3nc(S(=O)(=O)Cc4ccc(C)cc4)ncc3Cl)sc2c1,nt,nt,-100%,nt,4.5µM*,-21
O=C(O[C@H]1CN2CCC1CC2)N1CCc2ccccc2[C@@H]1c1ccccc1,nt,nt,nt,nt,nt,-5
COc1cc(-c2ccc3c(=O)c4ccccc4n(C)c3c2)cc(OC)c1OC,-23%,i,-26%,149,10%,68*
C=CCN1CCN(C(c2ccccc2OC)c2nnnn2C(C)(C)C)CC1 (configuration not stated),4%,i,-2%,-8,9%,-2
C=CCC[C@@H](Cc1ccc(F)cc1)C(=O)OC[C@H](Cc1c[nH]c2ccccc12)NC(=O)[C@@H](CC=C)CC(=O)N[C@H](CO)Cc1ccccc1,-18%,?,13µM*,42,?,31*
N#Cc1c(NC(=O)c2ccc(-c3ccccc3[N+](=O)[O-])o2)sc2c1CCCC2,0%,i,-17%,-117*,6%,-14
COc1ccc(-n2c(CC3C(=O)N(C)c4ccc(C)cc43)nc3ccccc3c2=O)cc1 (configuration not stated),-8%,?,-4%,nt,0%,1
O=C(Nc1nc(NC(=O)c2ccco2)n(-c2ccccc2)n1)c1ccccc1,?,i,-41%,12,?,39*
O=C(CN1CCN(Cc2ccc(Cl)cc2)C1=O)NCCCN1CCN(c2ccc(F)cc2)CC1,-35%,i,-57%,-66*,1%,-48
CN(C)c1nc(NCc2ccccc2)nc(SCC(=O)Nc2ccc(Cl)c(Cl)c2)n1,?,?,-28%,41,?,46*
O=c1[nH]c(CCl)nc2cc(-c3ccc(F)cc3)sc12,?,i,11µM*,-11,?,-4
O=C(CCl)NCCCN(C(=O)C(Cl)Cl)c1ccc([N+](=O)[O-])cc1,nt,32µM*,13µM*,-13,?,-9
CCC1=NN(C(=O)C(=O)Nc2ccc(OC)cc2)C(O)(C(F)(F)F)C1 (configuration not stated),6%,i,-34%,-159*,?,-36
Cc1cc(Nc2cccc(Cl)c2)nc2ccc(NC(=O)COc3ccc(Cl)cc3)cc12,-21%,nt,-63%,nt,?,-4
O=C(NCCCO)c1cc2ccccc2[nH]1,-20%[11.3 µM],i,-3%,-8,-7%,-5
Cc1nn(-c2ccccc2)c2[nH]c(=O)c(CNCC3CCCO3)cc12 (configuration not stated),-14%,i,-10%,-82*,-1%,-8
COc1cccc(/C=N/NC(=O)c2ccc(=O)n(C)c2)c1O,15µM*,nt,4%,6,-1%,13
COc1ccc(-c2nc3c(c(=O)[nH]c(=O)n3Cc3ccccc3)n2CCO)cc1,-1%,i,-17%,-1,-16%,-23
O=C/C(=C\Nc1ccc(Cl)cn1)c1nc2cc(Cl)ccc2o1,-30%,?,-17%,-5,-2%,0
SMILES,ATXN2 expr inh,S2 tox,HepG2 viability,D3 antag,TGFb inhibitor,D3 ag
O=C(CCN1CCc2ccccc2C1)Nc1ccc(F)c(F)c1,-1%,i,-19%,-103*,-15%,-18
CCCCNc1c(-c2ccc(SC(C)CC)c(OC)c2)nc2ccc(Cl)cn12 (configuration not stated),5%,i,-5%,51,?,2
CC(C)(C)OC(=O)N1CCC(CC2CC(c3ccccc3)=NO2)(C(=O)NCc2ccccc2)CC1 (configuration not stated),-9%,?,-15%,-9,?,1
Cc1ccc(C(=O)NC(=S)N2CCN(c3ccc([N+](=O)[O-])cc3)CC2)cc1,-18%,i,-1%,-53*,0%,-23
Cc1cccc(N2CCN(C(=O)c3ccoc3C)CC2)c1C,-13%,i,8%,7,-11%,36*
Cc1ccc(C)c(NC(=O)CCc2c(C)nn(-c3ccc(N4CCCC4)nn3)c2C)c1,nt,nt,-12%,nt,-24%,7
CN(CCCNC(=O)c1cccn2c(=O)c3ccccc3nc12)Cc1ccccc1,?,?,-30%,-56*,11µM*,-57
O=C(OC1CCN(c2ncc(C(F)(F)F)cc2Cl)CC1)c1ccc(Cl)cc1,-11%,?,-19%,1,-11%,-1
c1ccc2c(c1)OCC(c1csc3ncnc(N4CCCC4)c13)O2 (configuration not stated),-5%,i,-12%,57,?,2
Cc1cnc(NC(=O)c2cccs2)s1,32%,i,-23%,-9,-22%,-6
CN1CCN(C2=Cc3ccccc3Sc3cc(F)c(F)cc32)CC1,?,?,-102%,-62*,-1%,2
Cc1oc(-c2ccccc2F)nc1CN1CCC(C(=O)NCCC2=CCCCC2)CC1,-28%,?,-2%,-57*,-9%,-2
O=Nc1ccc(O)c2ncccc12,nt,16µM*,-96%,?,?,-13
Cc1ccc2c(c1)ncc[n+]2CC(=O)c1ccc(F)cc1,nt,nt,-29%,nt,?,nt
Cc1ccc(NC(=O)c2nc(S(=O)(=O)Cc3ccc(F)cc3)ncc2Cl)cc1C,nt,nt,7.1µM*,nt,5.6µM*,-23
Cc1ccc(N2CCN(CC(O)COc3ccc([N+](=O)[O-])cc3)CC2)cc1 (configuration not stated),0%,i,-4%,1,-1%,-8
CC(=O)Nc1nc(NC(=O)/C=C/c2ccccc2)n(-c2ccccc2)n1,-32%,?,-7%,-72*,-1%,-11
CCOC(=O)C1(Cc2ccccc2)CCN(Cc2cnn(-c3ccccc3)c2)CC1,-30%,i,-39%,-63*,?,-9
Cc1ccc(NC(=O)CN2C(=O)C3CCCCN3C(=O)c3ccccc32)cc1 (configuration not stated),-4%,i,-8%,18,1%,7
Cc1ccc(NC(=O)CCNS(=O)(=O)c2ccc3c(c2)CCN3C(=O)C2CC2)c(Cl)c1,-23%,i,-26%,nt,-10%,-1
CNC(=O)Cn1c(=O)c2cccn2c2ccc(F)cc21,nt,nt,-23%,nt,-13%,-10
NC(=O)C1CCN(Cc2cccc(OCc3ccccc3)c2)CC1,-7%,i,-2%,-22,18%,-9
CC(C)C[C@H](N)c1nnc(S(=O)(=O)Cc2cccc(F)c2)o1,?,nt,-90%,?,18µM*,-12
